Pf growth 48h – Primary qHTS for delayed death inhibitors of the malarial parasite plastid, 48 hour incubation; P. falciparum luciferase growth in erythrocytes, 48 h; Potency, µM (series often up to 28.7 µM), inactives show top-dose activity change, negative = inhibition, most hits filed as inhibitors; AID 504832, 2011; actives 5.9% (n = 310,000); note: potency is the fitted concentration of half-maximal effect; % is set by controls: 0 for no effect and ±100 for the full control effect
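A one-generation exposure of luciferase-tagged malaria parasites in RPMI 1640/Albumax erythrocyte culture, 37 C and 5% CO2. Inhibition is inferred from decreased luminescence after adding detection reagent.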
CHX counter – Cycloheximide Counterscreen for Small Molecule Inhibitors of Shiga Toxin | cell reporter, cycloheximide protein synthesis inhibition counterscreen | max response, % | actives 12% (n = 300,000) | AID 2314, 2010; in the data active = max response mostly above about 13%, no sharp cut-off; inactive = mostly below about 14%; note: read at 38.3 µM for the half of the compounds with a filed dose; 0% is about no effect
Shiga toxin inh – A qHTS for Small Molecule Inhibitors of Shiga Toxin | AID 2315, 2010 | actives 9.2% (n = 290,000) | Vero cells, Shiga toxin protein synthesis inhibition reporter | inhibition, % at 38.7 µM; in the data active = inhibition mostly above about 28%, no sharp cut-off; inactive = mostly below about 43%; note: 0% is about no effect
Pf growth 96h – Primary qHTS for delayed death inhibitors of the malarial parasite plastid, 96 hour incubation; actives 6.9% (n = 320,000); Potency, µM (doses to about 28.7 µM), without a hit: at the highest dose activity change, negative = inhibition, hits mostly inhibitors; P. falciparum luciferase reporter growth, 96 h; AID 504834, 2011; note: potency is the fitted concentration of half-maximal effect; % is set by controls: 0 for no effect and ±100 for the full control effect
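Cell-based qHTS: luciferase-tagged P. falciparum in erythrocytes (2% hematocrit, 0.05% parasitemia final) incubated with compounds for 96 hours, 37 C, 5% CO2; luciferase detection reagent then added and luminescence measured.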
The depositor's hits bear a star; ? = inconclusive; . = no result shown. An excerpt weighted towards active compounds, which were near 21% of everything screened. Unless noted, calls come from the whole dose curve; as a rule, active = well fitted inhibition curve with a large enough effect; inconclusive = small, poorly fitted or top-dose-only effect, or another doubt; inactive = no such curve, though single readings can be large or run the other way.

SMILES	Pf growth 48h	CHX counter	Shiga toxin inh	Pf growth 96h
O=C(Nc1ccon1)c1cc2c(s1)CCCC2	58%	35*	64*	4%
O=C(NC(NC1CCS(=O)(=O)C1)C(=O)c1cccs1)c1ccccc1 (configuration not stated)	13%	3	-4	.
Fc1cccc(Nc2cc(-n3cccn3)ncn2)c1	206%	49*	51*	80%
O=C(Nc1nc(-c2cc(F)ccc2F)cs1)c1cccc(N2C(=O)CCC2=O)c1	-2%	.	.	32%
Nc1nonc1C(=O)N/N=C/c1cc2c(cc1Br)OCO2	23%	9	-22	46%
CCCn1c(N)c(N(CCOC)C(=O)CSCC(=O)Nc2cccc(C)c2)c(=O)[nH]c1=O	-4%	.	.	-2%
CCCn1c(SCC(=O)N(C2CCCCC2)C2CCS(=O)(=O)C2)n[nH]c1=O (configuration not stated)	40%	.	.	47%
Cc1nn(Cc2ccc(C(=O)Nc3ccc(C(=O)OC(C)C)cc3)o2)c(C)c1Cl	15µM*	8	-2	20%
O=C(c1cc(-c2ccccn2)nc2ccccc12)N1CCN(c2ncccn2)CC1	-18%	3	-10	-5%
Cc1ccc(NC(=O)CCC(=O)c2cccs2)cc1F	171%	27*	42	163%
Cc1cc2oc(=O)cc(CSc3nnc(-c4cccs4)o3)c2cc1C(C)C	8.3µM*	11*	4	?
CCOC(=O)CNC(=O)CSc1cc(C)nc2ccc(OC)cc12	-39%	29*	72*	491%
CCOc1nc(Nc2ccccc2F)nc(OCC)n1	16%	20*	10	?
BrC(=C\c1ccccc1)/C=N/N1CCN(Cc2ccccc2)CC1	-13%	22*	13	51%
COc1ccc(C2c3sc(=O)[nH]c3SC3C4CCC(C4)C23)cc1OC (configuration not stated)	?	1	2	9.3µM*
CC(=O)Nc1ccc(C(=O)/C=C/c2ccco2)cc1	24%	-1	-7	33%
O=S(=O)(NCC(c1cccnc1)N1CCN(c2ccccc2)CC1)c1cc(F)ccc1F (configuration not stated)	10µM*	0	15	2%
CCOC(=O)C1=C(N)Oc2cc(O)ccc2C1c1ccc(Br)cc1 (configuration not stated)	0%	0	10	?
COc1ccc(C(=O)O)cc1S(=O)(=O)Nc1ccccc1C(=O)NCc1ccc2c(c1)OCO2	-4%	.	.	-4%
O=C(NCCc1csc(-c2cccnc2)n1)c1cccc2ccccc12	?	-8	9	?
CCN(CC(O)COCc1ccc(Cl)cc1)C1CCCCC1 (configuration not stated)	10µM*	-8	-6	?
O=C(NCCC1=CCCCC1)c1cnsn1	90%	35*	46*	4.7µM*
CCOC(=O)C(CC)n1cnc2c(nnn2-c2ccc(F)cc2)c1=O (configuration not stated)	5%	-3	13	26%
COC(=O)CC1(C(=O)OC)Oc2ccc(Br)cc2C(=O)N1c1ccc(Br)cc1Cl (configuration not stated)	?	0	-3	12µM*
Cc1ccc(-c2cn(-c3ccccc3)c(SCC(N)=O)n2)cc1C	39%	37*	43*	6%
SMILES	Pf growth 48h	CHX counter	Shiga toxin inh	Pf growth 96h
Cc1cc(/C=N/NC(N)=S)c(C)n1-c1ccc(Cl)cc1	?	15	14	4%
Cc1ccc(NC(=O)CSc2nc3ccccc3nc2N2CCOCC2)cc1	-9%	2	13	?
COC(=O)c1ccc(-c2ccco2)n1Cc1ccccc1Cl	.	-2	-15	.
Cc1cc(NC(=O)CSc2nnc(C)n2-c2ccccc2C)no1	11%	-1	14	?
COc1ccccc1C(=O)NNS(=O)(=O)c1ccc(F)cc1	3%	-1	.	4.1µM*
Cc1c(C#N)c2ccccc2n1CC(=O)N1CCCc2ccccc21	3.3µM*	-1	-16	36%
O=C(ONc1ccc(N=NC(=O)c2ccccc2O)cc1)c1ccccc1	97%	-3	-9	103%
CNC(=S)N/N=C/C1=CCC2CC1C2(C)C (configuration not stated)	5.9µM*	-6	-2	4.1µM*
